# Reference: the supplement of paper PMC12494721
# Counter-ions that a name gives are not always drawn.
# Tests used:
# Conditions in all cases: 20 µM; incubation time: 27 h, anaerobic, 37 °C;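 for the amine columns active = adjusted P below 0.05 in both replicates with a change the same way and a mean fold change under 0.8 or over 1.25; inactive = the rest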
# [1] = tested on: Clostridium sporogenes DSM 1664; test: growth (OD595) fold change vs plate DMSO controls (fold change (ratio)); higher = more growth
# In short: (§1)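 The measure reported is growth, taken as fold change against the median of DMSO controls on the same plate. Anaerobic mGAM cultures in 96-well plates (27 h, 37 °C) were read at 595 nm, blank-subtracted, corrected for compound background using 20 µM compound solutions in water, and multiplied by a calibration factor of 5 to give OD. Any fold change above 1.5 became NA, and 2 biological replicates were averaged.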
# Escherichia coli IAI1 [2] = test: as above
# In short: as §1
# [3] = tested on: Klebsiella aerogenes DSM 30053; test: as above
# In short: as §1
# [4] = tested on: Ruminococcus gnavus DSM 108212; test: as above
# In short: as §1
# [5] = tested on: Klebsiella aerogenes DSM 30053; test: fold change of Histamine concentration vs plate DMSO controls (fold change (ratio)); higher = more amine produced, active = hit call of the paper (significant change in both replicates, either direction)
# In short: (§2)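 Amines were quantified by LC–triple-quadrupole MS in dynamic MRM mode against external calibration curves, with drift correction within each batch. The samples were whole anaerobic mGAM cultures of four gut bacterial strains, grown for 27 h at 37 °C in 80 µL wells and extracted with cold acetonitrile/methanol with 0.1% formic acid, then centrifuged. Values are reported as fold change over DMSO controls on the same plate. The mean of 2 biological replicates is given.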
# [6] = tested on: Clostridium sporogenes DSM 1664; test: fold change of Tryptamine concentration vs plate DMSO controls (fold change (ratio)); higher = more amine produced, active = hit call of the paper (significant change in both replicates, either direction)
# In short: as §2
# [7] = tested on: Ruminococcus gnavus DSM 108212; test: as above
# In short: as §2
# Escherichia coli IAI1 [8] = test: fold change of Putrescine concentration vs plate DMSO controls (fold change (ratio)); higher = more amine produced, active = hit call of the paper (significant change in both replicates, either direction)
# In short: as §2
# [9] = tested on: Klebsiella aerogenes DSM 30053; test: as above
# In short: as §2
# Escherichia coli IAI1 [10] = test: fold change of Cadaverine concentration vs plate DMSO controls (fold change (ratio)); higher = more amine produced, active = hit call of the paper (significant change in both replicates, either direction)
# In short: as §2
# [11] = tested on: Klebsiella aerogenes DSM 30053; test: as above
# In short: as §2
# [12] = tested on: Ruminococcus gnavus DSM 108212; test: fold change of 2-Phenylethylamine concentration vs plate DMSO controls (fold change (ratio)); higher = more amine produced, active = hit call of the paper (significant change in both replicates, either direction)
# In short: as §2
SMILES,growth [1],growth (Escherichia coli IAI1 [2]),growth [3],growth [4],fold change of Histamine concentration [5],fold change of Tryptamine concentration [6],fold change of Tryptamine concentration [7],fold change of Putrescine concentration (Escherichia coli IAI1 [8]),fold change of Putrescine concentration [9],fold change of Cadaverine concentration (Escherichia coli IAI1 [10]),fold change of Cadaverine concentration [11],fold change of 2-Phenylethylamine concentration [12]
Cc1cc(C(C#N)c2ccc(Cl)cc2)c(Cl)cc1NC(=O)c1cc(I)cc(I)c1O (stereo unspecified) [Closantel],0.0125,1.08,1.03,0.185,0.981 (inactive),0.0178 (active),0.121 (active),1.19 (inactive),0.984 (inactive),1.32 (active),1.05 (inactive),0.13 (active)
N#C/N=C1\SCCN1Cc1ccc(Cl)nc1,1.01,0.969,0.996,1,0.995 (inactive),1 (inactive),1 (inactive),1.04 (inactive),0.994 (inactive),0.991 (inactive),1 (inactive),1.03 (inactive)
CC(N)C(O)c1ccccc1 (stereo unspecified) [Phenylpropanolamine hydrochloride],0.914,1.04,0.98,1.21,1.1 (inactive),1.22 (inactive),1.07 (inactive),1.06 (inactive),1.03 (inactive),1.05 (inactive),0.982 (inactive),1.08 (inactive)
CC(=NC#N)N(C)Cc1ccc(Cl)nc1,0.969,0.971,0.989,1.13,1.02 (inactive),0.985 (inactive),1.02 (inactive),1.02 (inactive),0.979 (inactive),1.01 (inactive),0.992 (inactive),1.05 (inactive)
CC1(C)C(C=C(Cl)Cl)C1C(=O)OCc1cccc(Oc2ccccc2)c1 (mixture of isomers),0.957,0.993,1,1.07,1.01 (inactive),1.05 (inactive),1.03 (inactive),1.04 (inactive),0.995 (inactive),1.06 (inactive),1 (inactive),1.02 (inactive)
COc1cc2c(c(OC)c1OC)-c1ccc(OC)c(=O)cc1[C@@H](NC(C)=O)CC2 [Colchicine],0.992,1.02,0.975,1.16,1.06 (inactive),1.02 (inactive),0.889 (inactive),1.04 (inactive),1.02 (inactive),1.04 (inactive),0.983 (inactive),0.829 (inactive)
C[C@@H]1C[C@@H]([C@H](O)CC2CC(=O)NC(=O)C2)C(=O)[C@@H](C)C1 [Cycloheximide],1.17,0.978,0.995,1.25,1.08 (inactive),0.956 (inactive),1.01 (inactive),1.06 (inactive),1.03 (inactive),1.01 (inactive),0.998 (inactive),0.95 (inactive)
CC1(C)[C@H](/C=C(\Cl)C(F)(F)F)[C@@H]1C(=O)OC(C#N)c1cccc(Oc2ccccc2)c1 (stereo partly specified),0.953,0.991,0.981,0.999,0.987 (inactive),0.918 (inactive),1.03 (inactive),0.976 (inactive),0.987 (inactive),1.02 (inactive),0.995 (inactive),1.08 (inactive)
CC(=O)O[C@H]1CC[C@@]2(C)C(=CC[C@@H]3[C@@H]2CC[C@]2(C)C(=O)CC[C@@H]32)C1 [Dehydroisoandosterone 3-acetate],0.905,1.04,0.994,1.08,1.02 (inactive),0.937 (inactive),1.04 (inactive),1.08 (inactive),1.04 (inactive),1.01 (inactive),1.01 (inactive),1.04 (inactive)
CN(C)[C@@H]1C(=O)C(C(N)=O)=C(O)[C@@]2(O)C(=O)C3=C(O)c4c(O)cccc4[C@@](C)(O)[C@H]3[C@H](O)[C@@H]12 [Oxytetracycline dihydrate],0.0153,0.133,0.113,0.955,0.0509 (active),0.0182 (active),0.898 (inactive),0.279 (active),0.46 (active),0.113 (active),0.413 (active),0.92 (inactive)
O=C(CCCN1CCC(n2c(=O)[nH]c3ccccc32)CC1)c1ccc(F)cc1 [Benperidol],1.07,0.943,0.941,0.827,1 (inactive),1.01 (inactive),1.03 (inactive),0.998 (inactive),1.02 (inactive),1.02 (inactive),1.02 (inactive),1.05 (inactive)
OC(c1ccccc1)(c1ccccc1)C1CCNCC1 [Azacyclonol],1.09,1.01,1.01,1.1,1.06 (inactive),1.02 (inactive),1.07 (inactive),1.02 (inactive),1.01 (inactive),0.849 (inactive),1 (inactive),1.06 (inactive)
CC1COC(Cn2cncn2)(c2ccc(Oc3ccc(Cl)cc3)cc2Cl)O1 (stereo unspecified),1.16,1.02,1.01,1.13,1.01 (inactive),0.964 (inactive),0.934 (inactive),1.02 (inactive),0.996 (inactive),0.995 (inactive),0.995 (inactive),0.954 (inactive)
